{
  "source": "PubChem BioAssay (NCI)",
  "note": "The panel holds about 83,000 compounds, 20% with a hit somewhere; the sample as a whole holds those more often.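 The test compound was applied at a single concentration to cells in 96-well plates for 48 hours, and percent growth was recorded.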 Unmarked numbers belong to inactive results. Activity calls are given as the source filed them.",
  "data": [
    {"test_system": "UO-31 renal", "test": "NCI-60 one-dose screen, 48 h (100 = growth as untreated, 0 = no growth, -100 = all killed)", "conditions": "10 µM unless noted", "experimental": "Growth inhibition of the UO-31 human tumor cell line is measured as a screen for anti-cancer activity. Cells are grown in 96 well plates and exposed to the test compound for 48 hours. Compounds are tested at a single concentration, which is 10^-5 M for most compounds. The reported endpoint is percent growth (GI% or GIPRCNT), where numbers from 0 - 100% represent growth inhibition, and numbers from -100% - 0 represent cell death. For example, a value of 40 represents 60% growth inhibition. A value of 0 means no net growth occurred over the course of the experiment. A value of -40 indicates 40% of cells at the beginning of the experiment died by the end of the experiment. A value of -100 means all cells are dead at the end of the experiment.\nNCI-60 Human Tumor Cell Lines Screen was performed using the standard one-dose NCI protocol, which is described in more detail at https://dtp.cancer.gov/discovery_development/nci-60/default.htm.\nCompounds with GIPRCNT values below 10 were considered active. Activity score was based on GIPRCNT using the following formula: […]\nScore is 0 for GIPRCNT values of 100 or above, 50 for GIPRCNT values of 0, and 100 for GIPRCNT values of -100.", "values": [
      {"compound": "CCOC(=O)c1ccccc1SC(C[N+](=O)[O-])c1ccccc1", "note": "(stereo not given)", "growth": "99.4%"},
      {"compound": "CC(=O)N(C)c1ccc(Nc2cc(C)[nH]c3ccc4ncnc4c23)cc1", "growth": "72.6%"},
      {"compound": "Nc1c(C(=O)c2ccc(Br)cc2)sc2nc3c(cc12)CCCC3", "growth": "89.7%"},
      {"compound": "CCOc1cccc(/C=N/NC(=O)c2ccc(Nc3ccnc(C(F)(F)F)c3)cc2)c1O", "growth": "-11% (active)"},
      {"compound": "CC(C)=CCC[C@H](C)c1ccc(C)c2c1OCN(CCO)C2", "growth": "42.4%"},
      {"compound": "CCOC(=O)C1=C(C)NC(SCc2nnc(-c3ccc(Cl)cc3)o2)=NC1c1ccc(Cl)cc1", "note": "(stereo not given)", "growth": "48.7%"},
      {"compound": "Fc1ccc(-c2nnc(N3CCOCC3)c3ccccc23)cc1", "growth": "85.6%"},
      {"compound": "CCCCCCCCCCCCCCCCOc1ccc(S(=O)(=O)N(C)C)cc1[N+](=O)[O-]", "growth": "98.5%"},
      {"compound": "COc1cc2cc(C(=O)Nc3ccccc3)c(N)nc2cc1OC", "growth": "5.81% (active)"},
      {"compound": "CCN(C(=O)Nc1cccc2ccccc12)c1ccccc1", "growth": "73%"},
      {"compound": "NCCCOc1cc2ccccc2cc1C(=O)NCCCOc1cc2ccccc2cc1C(=O)Nc1ccc(Cl)cc1O", "growth": "-95.4% (active)"},
      {"compound": "CN(C)c1ccc(C(c2ccccc2)c2ccc(N(C)C)cc2)cc1", "growth": "62.1%"},
      {"compound": "O=C(Nc1ccc(Oc2ccc(NC(=O)Nc3ccccc3Cl)cc2)cc1)Nc1ccccc1Cl", "growth": "20.1%"},
      {"compound": "O=C(CSc1ccc(Cl)cc1)Nc1ccc(-c2nc3ccccc3s2)c(Cl)c1", "growth": "38.2%"},
      {"compound": "COc1cccc(NC(=O)c2c(-c3ccccc3)c(-c3ccccc3)n[nH]c2=O)c1", "growth": "86.7%"},
      {"compound": "COc1cc(C2CC(c3cccc(Nc4ccnc5cc(Cl)ccc45)c3)=NN2c2ccc(Cl)cc2)cc(OC)c1OC", "note": "(stereo not given)", "growth": "23.6%"},
      {"compound": "Cc1cc(Cl)c2ccc(N(C)C)cc2n1", "growth": "84.4%"},
      {"compound": "CN1CCN(Cc2ccc(NC(=O)c3cncc(C#Cc4ccc(N)nc4)c3)cc2C(F)(F)F)CC1", "growth": "-1.73% (active)"},
      {"compound": "C=C(C)[C@@H]1CC[C@]2(C)[C@H](CC=C3[C@@H]4C[C@](C)(C(=O)N5CCN(C)CC5)CC[C@]4(C)CC[C@]32C)[C@@]1(C)CCC#N", "growth": "66.1%"},
      {"compound": "C=CCn1c(SCC(=O)Nc2ccc(C(=O)/C=C/c3ccc(Cl)cc3)cc2)nnc1-c1ccc(Cl)cc1", "growth": "61.7%"},
      {"compound": "COc1ccc(/C=C2\\CCCC3=C2N=C2SC(C)=NN2C3c2ccc(OC)c(OC)c2)cc1OC", "note": "(stereo not given)", "growth": "36.1%"},
      {"compound": "CN(C)c1ccc(N2Cc3ccccc3OC3=C2C(=O)c2c(O)ccc(O)c2C3=O)cn1", "growth": "-99.1% (active)"},
      {"compound": "COc1ccc2nc(NC(=O)/C(=C/c3cc(OC)c(OC)c(OC)c3)c3ccc(OC)c(OC)c3)sc2c1", "growth": "67.4%"},
      {"compound": "COc1cc(/C=C/C(=O)c2ccc(NC(=O)CSc3nnc(-c4ccc(Cl)cc4)n3-c3ccccc3)cc2)cc(OC)c1OC", "growth": "75.6%"},
      {"compound": "Cc1ccc(NC(=O)c2[nH]c(SCCN(C)C)nc2-c2ccc(F)cc2)cc1Nc1ccc2ncn(C)c(=O)c2c1", "growth": "31.4%"},
      {"compound": "CCCCCc1c(C)[nH]c(/C=C2\\N=C(c3ccc[nH]3)C=C2CC)c1C", "growth": "-85.8% (active)"},
      {"compound": "CC1=C(C(=O)Nc2ccc(F)cc2)C(c2ccc(C)cc2)C2=C(CC(C)(C)CC2=O)N1", "note": "(stereo not given)", "growth": "63.2%"},
      {"compound": "C#CCNC(=S)N/N=C(\\C)c1ccccn1", "growth": "-13.9% (active)"},
      {"compound": "COc1ccc(NC(=O)/C=C/c2ccc(NC(=O)N3CCCC3)cc2)cn1", "growth": "100%"},
      {"compound": "CC1CCN(Cc2ccc(NC(=O)c3cc4ccc5cccnc5c4[nH]3)cc2)CC1", "growth": "36.7%"},
      {"compound": "NC(=Nc1ccccc1)SCCCSC(N)=Nc1ccccc1", "growth": "42.1%"},
      {"compound": "Cc1cc2nc3c(=O)[nH]c(=O)nc-3n(CC=O)c2cc1C", "growth": "106%"},
      {"compound": "CCCCNCC(O)c1cc(-c2ccc(C(F)(F)F)cc2)nc(-c2ccc(C(F)(F)F)cc2)c1", "note": "(stereo not given)", "growth": "-88.2% (active)"},
      {"compound": "O=C(Nc1ccc(OS(=O)(=O)c2ccc(F)cc2)cc1)C12CC3CC(CC(C3)C1)C2", "growth": "83.8%"},
      {"compound": "COc1ccc2c(c1)N(CCO)C1=C(C(=O)OC1)C2c1cccc(Br)c1", "note": "(stereo not given)", "growth": "32.3%"},
      {"compound": "O=C(c1ccc(C(F)(F)F)c(Cl)c1)N(Cc1ccc(Cl)cc1)c1ccc(-c2cc(C(F)(F)F)[nH]n2)c(O)c1", "growth": "5.66% (active)"},
      {"compound": "CC(C)c1[nH]ncc1-c1nc2ccc3[nH]ncc3c2c2c1CCCC2", "growth": "12.3%"},
      {"compound": "CCOC(=O)c1ccc(NCCC(=O)O)cc1", "growth": "83.1%"},
      {"compound": "Cc1ccc(NC(=O)c2nc(S(C)=O)oc2-c2ccc(F)cc2)cc1Nc1nccc(-c2cccnc2)n1", "note": "(stereo not given)", "growth": "84.5%"},
      {"compound": "Nc1ccc(C(OC(=O)c2cc3ccccc3c(Cc3c(O)c(C(=O)OC(c4ccc(N)cc4)(c4ccc(N)cc4)c4ccc(N)cc4)cc4ccccc34)c2O)(c2ccc(N)cc2)c2ccc(N)cc2)cc1", "growth": "29%"}
    ]}
  ]
}
